# Assay results: the supplement of paper PMC6555819
# Tests used:
# Assay in all cases: PBM binding z-score (relative to random genomic background probes); higher = stronger binding; sequences stand for … in GC…GCGATTGACAGCGTAGAATGAAGG
# [1] = test system: FXR:RXRa (NR concentration 270 nM, RXRa partner concentration 90 nM)
# Summary of the method: (§1)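 Binding buffer was PBS pH 7.4 with 2% milk, 0.02% Triton X-100, 1 mM DTT, 0.2 mg/mL BSA and 0.4 mg/ml salmon testes DNA. In it, ligand-free nuclear receptor dimers were incubated 1 h on custom Agilent 4×180K protein-binding microarrays carrying double-stranded probes. Antibodies against each partner (one per run) detected binding, and z-scores were calculated against random background probes after regression normalization of scanned fluorescence.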
# [2] = test system: LXRa:RXRa (NR concentration 270 nM, RXRa partner concentration 90 nM)
# Summary of the method: as §1
# [3] = test system: LXRa homodimer (NR concentration 270 nM)
# Summary of the method: as §1
# [4] = test system: LXRb:RXRa (NR concentration 270 nM, RXRa partner concentration 90 nM)
# Summary of the method: as §1
# [5] = test system: LXRb homodimer (NR concentration 270 nM)
# Summary of the method: as §1
# [6] = test system: PPARa:RXRa (NR concentration 270 nM, RXRa partner concentration 90 nM)
# Summary of the method: as §1
# [7] = test system: PPARg:RXRa (NR concentration 180 nM, RXRa partner concentration 90 nM)
# Summary of the method: as §1
# [8] = test system: PPARg:RXRa 270nM:90nM, anti-RXR (NR concentration 270 nM, RXRa partner concentration 90 nM)
# Summary of the method: as §1
# [9] = test system: PPARg:RXRa 30nM:10nM, anti-RXR (NR concentration 30 nM, RXRa partner concentration 10 nM)
# Summary of the method: as §1
# [10] = test system: PPARg:RXRa 90nM:30nM, anti-RXR (NR concentration 90 nM, RXRa partner concentration 30 nM)
# Summary of the method: as §1
# [11] = test system: PPARg:RXRa DBDmut IVT, anti-RXR (DBD mutation: RXRa K156A/R161A, NR concentration 270 nM, RXRa partner concentration 90 nM)
# Summary of the method: as §1
# [12] = test system: PPARg:RXRa IVT, anti-PPARg (NR concentration 270 nM, RXRa partner concentration 90 nM)
# Summary of the method: as §1
# [13] = test system: PPARg DBDmut:RXRa IVT, anti-PPARg (DBD mutation: PPARg1 K132A/R137A, NR concentration 270 nM, RXRa partner concentration 90 nM)
# Summary of the method: as §1
# [14] = test system: PPARg DBDmut IVT, anti-PPARg (DBD mutation: PPARg1 K132A/R137A, NR concentration 270 nM)
# Summary of the method: as §1
# [15] = test system: PPARg homodimer (NR concentration 180 nM)
# Summary of the method: as §1
# [16] = test system: PXR:RXRa (NR concentration 270 nM, RXRa partner concentration 90 nM)
# Summary of the method: as §1
# [17] = test system: PXR homodimer (NR concentration 270 nM)
# Summary of the method: as §1
# [18] = test system: RARa:RXR (NR concentration 270 nM, RXRa partner concentration 90 nM)
# Summary of the method: as §1
# [19] = test system: RARa homodimer (NR concentration 270 nM)
# Summary of the method: as §1
# [20] = test system: RARb:RXRa (NR concentration 270 nM, RXRa partner concentration 90 nM)
# Summary of the method: as §1
Sequence,PBM binding z-score [1],PBM binding z-score [2],PBM binding z-score [3],PBM binding z-score [4],PBM binding z-score [5],PBM binding z-score [6],PBM binding z-score [7],PBM binding z-score [8],PBM binding z-score [9],PBM binding z-score [10],PBM binding z-score [11],PBM binding z-score [12],PBM binding z-score [13],PBM binding z-score [14],PBM binding z-score [15],PBM binding z-score [16],PBM binding z-score [17],PBM binding z-score [18],PBM binding z-score [19],PBM binding z-score [20]
CCTAGCAGGCCAGGGTCAGTCAAGCATTTCGCTT,0.838,0.841,-0.832,1.08,-1.29,1.85,-0.277,0.376,-0.624,-0.0858,-0.0042,0.156,-1.41,-1.98,0.086,1.04,-0.793,1.69,-0.695,2.09
TGTCAAAGTTCAAAGGTAGCGTAAGTATCCACAC,6.72,6.04,4.44,4.05,1.42,5.57,8.17,7.45,4.48,7.05,0.0975,4.06,0.876,0.963,-0.119,5.11,3.16,4.97,0.73,5.09
TAGCCTAGGTCAGATCGTGCCAGTATACGCTATA,1.53,1.21,-0.412,1.06,0.00468,1.91,0.806,0.67,0.0687,0.244,0.562,1.66,0.149,-0.175,-0.159,0.82,-0.569,1.23,-0.542,3.18
TCACACAGGTGAAGGTAACTCAGGTACGCAGTCG,0.851,2.02,-0.228,1,-0.466,1.32,1.14,1.81,2.94,2.66,2.55,1.69,0.51,-0.435,-0.0155,0.559,-0.0288,0.898,0.414,1.15
CGAACTAGGTCATTGACGGGACAGTGAATAGTAA,4.27,2.52,0.242,1.81,-0.0446,4.64,7.48,6.38,3.39,5.82,8.12,8.13,2.44,0.8,1.5,1.15,0.012,1.98,0.192,3.63
TTACCAAGGTGAAGGTCGTTGGTCCCTCTGTAGA,1.16,1.1,-0.0893,1.2,-0.734,2.45,2.79,4.07,1.8,3.33,2.04,3.34,-0.723,-0.44,0.993,1.03,-0.26,1.49,-0.694,2.17
CCGAGTAGGTTATGGTGCATTCAGGCAACGGTGA,0.234,0.34,0.363,0.361,0.234,1.52,2.04,3.55,1.15,3.04,3.71,2.67,0.333,-0.183,1.25,-0.0319,0.413,0.311,0.498,0.711
AGAAGGAGGTTATACGTAGATCAGGGAAGAAAGT,1.61,1.45,0.366,1.43,0.303,2.43,1.33,1.28,0.492,0.986,2.41,1.24,2.08,0.617,1.18,1,1.06,0.963,1.33,1.34
TCTTGTAGATCAGCAGGTTCAGAAAGCTGGCCAA,-0.19,0.323,-0.435,0.265,-0.738,0.609,-0.665,1.1,2.02,1.52,1.4,0.189,-0.291,-0.791,-0.268,0.644,-0.241,0.455,-0.229,0.0377
CCTTATGGGTCACTCCAGGTTATAGCATCGGAGT,3.67,7.24,1.43,4.49,-0.105,3.92,4.6,4.39,1.84,3.6,5.51,5.56,1.27,1.01,1.61,4.22,0.18,2.9,0.657,3.35
TCTCGGAGGACACGAAAGGTCAGCGCTCGACATC,3.42,4.26,2.8,3.54,-0.162,3.88,1.58,3.31,2.59,2.86,2.02,1.8,-0.121,0.158,3.31,4.36,0.337,4.86,1.84,4.42
TCTTGTAGATCAAAGGTTAAGAACGCCGAAGCCT,2.02,2.28,0.21,2.16,0.138,4.96,8.19,7.86,7.43,8.26,2.38,3.76,0.351,0.234,1.19,2,0.16,2.42,0.244,1.86
TCTCGGTGGACACGAAGGTCAGAGCTTTCCAGAG,0.952,0.962,0.157,1.36,-0.833,2.04,0.78,2.38,2.3,2.3,1,0.976,-1.18,-1.31,0.842,1.38,-0.107,1.55,-0.711,2.57
ACTAGCAGGCCAAGTTTGGATCACTCAAACAAAG,-0.476,-0.653,-0.239,-0.541,-0.521,-0.385,0.154,-0.662,-0.693,-0.835,0.238,0.181,-0.895,-0.495,-0.574,-0.494,-0.612,-0.608,-0.518,0.165
CCTCGGAGGACAGAACGTCAGAGCTGTCCGCTTT,-0.455,-0.498,-0.707,-1.16,-1.1,-1.32,-0.391,-1.32,-1.28,-1.56,-0.575,-0.846,-2.12,-1.43,-1.05,-1.12,-0.765,-1.04,-0.587,0.103
ACTATTAGTTGAGACGGGGGCAACCGATAGGTTG,1.28,1.35,0.528,3.71,7.57,2.52,1.16,2.35,1.24,1.87,1.48,3.27,5.1,7.99,1.63,2.63,0.549,2.25,0.997,1.94
AGTCAAAGTTCGTCTAGGTAACGTAAGATATGCT,1.46,1.16,0.363,0.787,-0.0526,1.84,2.79,3.39,1.44,2.71,-0.0534,1.36,0.664,0.773,1.41,1.99,1.83,1.34,0.143,2.54
ACAGACAAGTGAGTGAAGGTAACTCAGCTGGACG,-0.054,-0.258,-0.475,-0.57,-0.342,-0.314,0.674,-0.0179,-0.202,-0.0069,-0.268,-0.138,0.174,0.39,-0.0501,-0.521,-0.267,-0.183,-0.707,-0.0703
ACAGACAGGTGAGTTAAGGTAACTCAGCTGGACG,0.488,-0.196,-0.499,-0.279,-0.347,0.226,0.637,0.279,0.254,0.0651,0.272,0.601,0.0974,0.513,0.279,0.151,-0.384,1.29,-0.525,0.48
ATCGAAAGGTCTTGAGGTGAGTATACAGAAAGGC,0.305,0.206,-0.36,0.394,-0.0662,1.68,1.15,0.897,0.286,0.647,-0.431,1.56,0.61,0.602,0.325,0.409,-0.368,1.43,0.103,2.13
AGAATGAGGTTATTAAGATCAGGTAATTGCGGTC,1.7,1.73,0.77,1.33,0.187,2.49,1.38,1.96,0.716,1.09,3.34,2.83,0.665,0.745,1.17,1.48,0.904,1.51,0.41,1.37
GCAGACAGGTGAAACGCAGGTAACACAGGGTGGC,-0.0327,-0.0189,-0.439,-0.317,-1.1,0.885,0.859,0.128,-0.52,-0.381,0.623,0.202,0.00158,-0.396,-0.0973,0.067,-0.211,0.594,-0.376,0.622
AATACAGGGTCATCGTAGGCCGGAGTACGCACAG,6.87,6.14,2.19,4.53,1.37,5.62,6.36,5.92,2.34,4.59,2.7,4.02,1.63,1.58,2.22,4.4,0.419,4.74,0.979,4.17
CGTCAAAGTTCAAGGTAAGGTAACAGAAAGCAGC,6.16,5.4,2.37,3.29,0.542,4.69,4.19,4.91,1.78,3.67,0.198,2.04,0.246,0.255,1.61,4.03,1.72,3.78,1.28,5.22
CTCGAAAGGTCGGTTGGGGTGAGTATACGGATAA,3.34,2.38,0.622,2.86,1.41,3.38,0.807,1.47,0.13,0.958,0.404,1.47,0.0444,1.01,1.6,3.44,0.962,2.76,0.684,3.31
GCTAGTTGGTCAGTAAAAGGTCACACAGCGGTCG,3.2,4.47,4.65,4.17,0.715,4.62,2.84,4.58,2.15,4.37,1.19,2.6,-0.374,-0.109,8.6,5.42,1.17,6.43,4.55,4.32
ATCGAAAGTTCGAAGGTGAGTATACCCACCCGAA,0.822,1.16,0.11,0.739,-0.0356,1.9,1.07,1.17,0.177,0.844,0.0334,0.537,0.525,0.231,0.595,1.16,-0.00599,1.67,-0.2,2.07
CCGACTGGGGCAAGGTTACCTTAACGCACAGCCA,0.184,0.54,-0.581,0.495,-1.66,1.97,2.58,3.54,0.821,3.07,3.34,3.76,-1.05,-0.772,0.376,0.303,-0.595,0.858,-0.882,1.63
